HMGR II inh: blocks class II HMG-CoA reductase of Enterococcus faecalis; AID 1066; actives 0.41% (n = 190,000); inhibition, % at 10 µM; purified E. faecalis HMGR, NADPH absorbance 340 nm kinetic;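 active = inhibition above a set limit, the median over all tested compounds plus 3 SD, cut at about 9.5% in these data; inconclusive = no clear call, values can overlap the other calls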;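 note: enzyme runs in reverse so mevalonate oxidation gives rising NADPH absorbance; 0% = complete reaction with DMSO and 100% = background rate lacking mevalonate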
Calpain2 inh: blocks pig calpain II enzyme activity. actives 0.37% (n = 220,000). inhibition, % at 16 µM. purified calpain II, fluorogenic peptide substrate, 30 min. AID 1236;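 active = inhibition above about 50%, limit read from the data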
HSV replic up: increases HSV replication in cells. maximum fold increase. HSV replication augmentation in cells, fold increase. actives 0.005% (n = 220,000); in the data active = maximum fold increase above about 1.5; inconclusive = no clear call, values can overlap the other calls; tested in PC3 cells
ROMK mod: modulators of human ROMK potassium channel | Tet-inducible ROMK, thallium flux fluorescence; actives lie on both sides | B-score at 10 µM | AID 1918 | P48048 | actives 2% (n = 130,000);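 active = signal ratio slope over the read window, or its plate-corrected B-score, at least 3 SD from the plate mean, either direction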;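 note: B-score of the F/F0 ratio slope over 7 to 12 s after thallium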
Target sequence (P48048 whole entry, looked up): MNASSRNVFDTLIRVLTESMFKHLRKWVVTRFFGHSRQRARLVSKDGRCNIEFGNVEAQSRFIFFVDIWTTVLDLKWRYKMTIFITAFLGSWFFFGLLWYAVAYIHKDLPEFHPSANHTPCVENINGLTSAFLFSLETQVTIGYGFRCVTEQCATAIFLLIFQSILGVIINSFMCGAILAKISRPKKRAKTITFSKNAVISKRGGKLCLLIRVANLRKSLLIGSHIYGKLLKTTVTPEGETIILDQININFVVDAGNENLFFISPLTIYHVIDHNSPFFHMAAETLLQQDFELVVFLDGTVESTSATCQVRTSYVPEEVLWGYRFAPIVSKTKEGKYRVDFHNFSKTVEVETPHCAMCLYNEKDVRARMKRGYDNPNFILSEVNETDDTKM
Arbovirus anti: blocks arbovirus infection. inhibition, % at 10 µM. arbovirus infection cell-based antiviral screen. AID 1251. actives 0.37% (n = 200,000); in the data active = inhibition above about 30%
ROMK retest: retested hit modulating human ROMK potassium channel; shares compounds with ROMK mod; normalized thallium flux (F/F0 slope) at 10 µM; actives 54% (n = 3,000); ROMK thallium flux, fluorescence ratio; stronger effect = lower value;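 active = Flux at 10 µM at least 3 SD below or above vehicle control mean in one or both replicates; inconclusive = no clear call, values can overlap the other calls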
An asterisk follows results filed as active; i = inactive; ? = inconclusive; . = no result shown. Sampled rows, rich in hits. Any-hit rate of the full collection: about 2.1%.

SMILES	HMGR II inh	Calpain2 inh	HSV replic up	ROMK mod	Arbovirus anti	others
O=C1NC(=O)N(c2ccc3c(c2)OCO3)C(=O)/C1=C/c1ccc(N2CCCC2)o1	4.5	-2.6	?	.	-3.0
COC(=O)C1=C(c2ccc(S(C)(=O)=O)cc2)C[C@@H]2CC[C@H]1N2C(=O)NCc1ccc(C(F)(F)F)cc1	.	.	i	.	.
COc1ccc(CCN(C)Cc2ccc(F)cc2F)cc1OC	0.5	7.9	i	1.3	70.6*
Fc1ccccc1CCNCc1cccc2ccccc12	0.4	10.4	i	-3.61*	4.3	ROMK retest=0.0567*
CC1CCCN(CC(=O)N2CCCc3ccccc32)C1 (stereo not given)	-9.4	24.2	i	.	-5.8
O=C1NC(=O)C(=Cc2cn(CCOc3ccc4c(c3)OCO4)c3ccccc23)C(=O)N1	-3.3	-11.3	i	-5.61*	-6.6	ROMK retest=?
c1ccc2c(c1)Sc1ccccc1N2CC1CN2CCC1CC2 (stereo not given)	.	-7.5	i	.	.	ROMK retest=0.0399*
C#CCOc1cc(C2C3=C(COC3=O)Nc3cc4c(cc32)OCO4)ccc1OC (stereo not given)	-8.7	-135.1	i	3.47*	-7.3	ROMK retest=0.0862
CC(C)CC(NC(=O)C1CCCCC1)C(=O)N1CCC2(CC1)OCCO2 (stereo not given)	-7.5	-0.2	i	-0.136	6.9
CC1CCCCN1Cc1c[nH]c2ccccc12 (stereo not given)	.	-11.2	i	.	.
C[N+]12CCC(CC1)C(C(O)(c1ccccc1)c1cccs1)C2 (stereo not given)	-1.4	32.7	i	.	2.2
CCOC(=O)c1c(-c2ccc(OC)cc2)oc2ccc(OC(=O)N(C)C)cc12	-4.9	i	i	-0.847	-8.3
CCC(CO)NC(=O)C1C=C2c3cccc4[nH]cc(c34)CC2N(C)C1 (stereo not given)	.	-292.1	?	.	.
CC(=NCCCn1ccnc1)c1c(O)n(Cc2ccccc2)c(=O)[nH]c1=O	-0.1	-12.6	i	-0.103	-3.3
CC(=O)OC1C2CCCC1C(N1CCCC1)CC2 (stereo not given)	-4.2	11.5	i	.	2.1
COC(=O)C1C=C2c3cccc4[nH]cc(c34)CC2N(C)C1 (stereo not given)	.	-48.9	?	.	.	ROMK retest=0.0542*
O=C1NC(=O)C(=Cc2ccc3c(c2)OCO3)C(=O)N1	-4.6	-29.9	i	-0.534	12.0
CCN1C(=O)/C(=C\c2ccc([N+](=O)[O-])s2)C(=O)NC1=S	10.8*	-11.2	?	0.166	-16.5
CCCn1c(C)cc(C=O)c1C	0.2	5.0	i	-0.0357	0.1
CCc1ccccc1NC(=O)CNCc1ccccc1	-0.4	-3.1	i	-0.952	-4.3
CCCNc1nc(OC)nc(N2CC3CC(C2)c2cccc(=O)n2C3)n1 (stereo not given)	9.9*	-12.8	i	-0.973	20.1
Cc1nn(Cc2ccccc2)c(Cl)c1C(=O)NC1CCCc2ccccc21 (stereo not given)	-5.2	31.4	i	-0.479	30.3*
COc1ccccc1N1CCN(Cc2cc(C)c(C)cc2O)CC1	-4.7	-16.5	.	-1.18	32.4*
CC(C)C[C@H](NC(=O)[C@@H]1CCCN1C(=O)[C@@H](N)Cc1ccc(O)cc1)C(=O)NCC(N)=O	18.2*	17.4	i	-0.36	6.8
Cc1ccccc1C1=NCC(=S)Nc2ccc(Cl)cc21	10.4*	-5.7	i	1.12	-6.4
SMILES	HMGR II inh	Calpain2 inh	HSV replic up	ROMK mod	Arbovirus anti	others
COc1ccc(OC)c(N2C(=O)NC(=O)/C(=C/c3ccc([N+](=O)[O-])s3)C2=O)c1	-0.8	-39.5	i	-0.214	-0.6
CCCCC/C=C\C/C=C\C/C=C\C/C=C\CCCC(=O)Nc1ccc(O)cc1	1.8	63.2*	i	.	-22.0
O=C1NC(=O)C(Cc2cccs2)C(=O)N1	-2.4	6.3	i	.	-0.6
O=C(c1ccccc1)c1cn(CC(=O)N2CCCc3ccccc32)c2ccccc12	-4.5	56.2*	i	-0.534	6.6
CCCn1cc(C(=O)O)cn1	14.4*	13.7	i	-0.838	5.4
Cc1nc2c(=O)n(C)c(=O)nc-2n(C)n1	10.3*	26.2	.	.	-26.8
CN1C(=O)C(=Cc2ccccc2Oc2ccc(Cl)cc2)C(=O)N(C)C1=O	-6.5	16.6	i	.	2.6	ROMK retest=0.0842
CCOc1ccc(N2C(=O)NC(=O)/C(=C\c3ccc(N4CCCCC4)o3)C2=O)cc1	-0.1	-5.3	?	.	8.3	ROMK retest=0.044*
CC1=[N+]([O-])C2(N)CCc3nonc3C2(O)C1 (stereo not given)	0.2	12.4	i	.	0.4
CCOP(=O)(C#CC(C)(C)C)C1(O)CCCCC1 (stereo not given)	-0.1	20.9	i	.	-1.1
Cc1cc(C=C2C(=O)NC(=O)NC2=O)c(C)n1-c1cccnc1	.	-24.8	i	.	.
COc1nc(NCC2CCCO2)nc(N2CC3CC(C2)c2cccc(=O)n2C3)n1 (stereo not given)	.	-10.7	i	.	.
CC(C)Cc1nc(N2CCNCC2)c(C#N)c2c1CCC2	.	-0.1	i	.	.
CN1C(=O)C(=Cc2ccccc2OCc2ccc(Cl)cc2)C(=O)N(C)C1=O	-6.2	-7.4	i	.	-0.5
O=C(COC(=O)c1cccc(O)c1)Nc1ccc(Cl)cc1C(=O)c1ccccc1	-8.6	52.6*	i	.	6.2
C=CCN1C(=O)/C(=C/c2cc(C)n(-c3cccnc3)c2C)C(=O)NC1=S	-4.6	-3.7	i	-2.85*	1.6	ROMK retest=0.0669*
CN1CCN2c3ccc(N)cc3CC3(C(=O)NC(=O)NC3=O)C2C1 (stereo not given)	.	-0.1	i	-1.11	.
CCc1nc(N2CCNCC2)c(C#N)c2c1CSC(C)(C)C2	-5.9	-29.4	.	-3.72*	16.8	ROMK retest=0.0747
Cc1oc2ccc(OC(=O)N(C)C)cc2c1C(=O)OC(C)C	-1.7	-9.2	i	.	32.1*
COc1ccc(C2c3c(nc(C)[nH]c3=O)Oc3c2c(=O)oc2ccccc32)cc1 (stereo not given)	.	-20.5	i	0.689	.
CCCC(=O)Nc1ccc(N2CCN(CC)CC2)c(Cl)c1	-1.9	-21.8	i	0.832	-2.9
Clc1ccc(COC(Cn2ccnc2)c2ccc(Cl)cc2Cl)cc1 (stereo not given)	6.5	38.5	i	.	-44.5
CN1CCN(c2ccc(/C=C3\C(=O)NC(=S)N(c4cccc(Br)c4)C3=O)o2)CC1	4.1	-31.3	?	.	36.6*
CC1(C)C[C@H]2C=C(C=O)[C@]3(C=O)C[C@]3(C)[C@H]2C1	-9.2	-36.5	i	-9.94*	-35.5	ROMK retest=0.05*
CN(C)C(Cc1ccccc1)C(=O)c1ccccc1 (stereo not given)	-6.3	15.8	i	.	9.6	ROMK retest=0.0814
CN(C)c1ccc2c(c1)N=C(c1ccco1)OP2(=S)N1CCOCC1 (stereo not given)	-0.6	-35.0	i	.	-12.6
Clc1ccc(CSC(Cn2ccnc2)c2ccc(Cl)cc2Cl)cc1 (stereo not given)	11.3*	33.4	i	.	-43.5
CCOC(=O)C(C)(CC)NC(=O)CSP(=S)(OCC)OCC (stereo not given)	-1.5	22.2	i	-0.0457	0.2
